Assay outcomes from PubChem BioAssay.
Shown are actives, neighbours in structure and some others; about 10% of the full set was active somewhere.
G9a block – G9a (human) methyltransferase inhibition; Q96KQ7; G9a H3K9 monomethylation, AlphaScreen, 2 h; Potency, µM (top dose mostly 102 µM), inactives show top-dose activity, negative = inhibition, hits mostly inhibitors; 350,000 tested, 8.8% active; AID 504332; further: on the % scale 0 is the no-effect control and ±100 the full control effect; nearly all actives have a fitted effect of over 75% in size
Target sequence (Q96KQ7 913-1193 limits assumed): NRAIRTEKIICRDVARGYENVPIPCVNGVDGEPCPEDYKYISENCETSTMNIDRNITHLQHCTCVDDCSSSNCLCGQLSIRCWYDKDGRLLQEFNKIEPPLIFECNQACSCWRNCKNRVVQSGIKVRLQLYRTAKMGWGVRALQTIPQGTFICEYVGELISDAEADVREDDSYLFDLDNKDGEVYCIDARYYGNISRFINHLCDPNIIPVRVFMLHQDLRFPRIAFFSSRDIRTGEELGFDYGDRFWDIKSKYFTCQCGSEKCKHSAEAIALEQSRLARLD
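Methyltransferase reactions run at room temperature for 2 h (20 nM enzyme, 500 nM biotin-H3K9 peptide, 20 uM SAM) after a 15 min compound preincubation; product detected by AlphaScreen beads and anti-H3K9me1 antibody.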
GLS inh – blocks human kidney-isoform glutaminase activity; Potency, µM (top dose mostly 45.5 µM), inactives show top-dose activity change, negative = inhibition, most hits filed as inhibitors; 410,000 tested, 0.21% active; GLS enzymatic activity, qHTS titration; AID 624170; O94925; further: on the % scale 0 is the no-effect control and ±100 the full control effect
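hKGA; 45 mM KH2PO4 pH 8.2 + 0.02% Tween-20; cpd via pin tool; 1 mM Gln soln; GluOx/HRP/Amplex Red; RT 30 min; fluor. t0 & final.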
BAZ2B inh – BAZ2B (human) inhibition; 360,000 tested, 4.4% active; Potency, µM (titrated, usually from 114 µM), inactives show at the highest dose activity change, negative = inhibition, actives largely listed as inhibitors; AlphaScreen BAZ2B-H3K14Ac peptide displacement; Q9UIF8; further: on the % scale 0 is the no-effect control and ±100 the full control effect; nearly all actives have a fitted effect of over 60% in size
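BAZ2B (50 nM) with biotin-H3(5-23)K14Ac peptide (50 nM) in PBS pH 7.4, 0.01% Tween-20, preformed 30 min, then compound 30 min at room temperature; top concentration 110uM. AlphaScreen streptavidin donor/nickel chelate acceptor beads (10 ug/mL final), 20 min dark, signal read.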
HP1b binding inh – blocks HP1-beta chromodomain binding to methylated histone tails | AlphaScreen HP1-beta / biotin-H3K9me3 peptide binding | Potency, µM (top dose mostly 114 µM), inactives show at the top dose activity change, negative = inhibition, actives largely listed as inhibitors | 390,000 tested, 0.56% active; further: nearly all actives have a fitted effect of over 70% in size
Target sequence (P83916 whole entry, looked up): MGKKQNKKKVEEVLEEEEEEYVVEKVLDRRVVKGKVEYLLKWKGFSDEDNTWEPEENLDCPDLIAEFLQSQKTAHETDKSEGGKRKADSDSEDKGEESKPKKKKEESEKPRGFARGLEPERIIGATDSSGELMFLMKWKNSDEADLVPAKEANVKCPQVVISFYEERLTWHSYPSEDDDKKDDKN
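Compound inhibition of the preformed complex between 50 nM HP1-beta and 50 nM biotinylated H3K9me3 peptide was read by AlphaScreen. Buffer was PBS pH 7.4 with 0.01% Tween-20. Incubations ran 30 min at room temperature, with 10 ug/mL donor/acceptor beads.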
JMJD2A Tudor – JMJD2A Tudor domain (human) inhibition. AID 504339. O75164. 390,000 tested, 4.4% active. Potency, µM (highest dose often 114 µM), inactives show at the top dose activity change, negative = inhibition, actives largely listed as inhibitors. AlphaScreen JMJD2A-Tudor / H3K4me3 peptide binding; further: on the % scale 0 is the no-effect control and ±100 the full control effect; nearly all actives have a fitted effect of over 50% in size
Starred values were filed as active, the others as inactive; ? = inconclusive; . = not tested or not shown; [ ] = remark or other dose. The call rests on the fitted dose curve; in most records, active means well fitted curve in the direction sought with a large enough effect; inconclusive means small, poorly fitted or top-dose-only effect, or another doubt; inactive means no such curve, though single readings can be large; an effect the other way counts as inactive or inconclusive. Potency means the concentration at half of the fitted maximal effect.

SMILES	G9a block	GLS inh	BAZ2B inh	HP1b binding inh	JMJD2A Tudor
O=C(/C=C/Nc1cccc([N+](=O)[O-])c1)c1cccs1	40µM*	.	-36%	53%	5%
COc1cc2c(cc1OC)n(CC(=O)NC1CCCCCC1)n1c(C)cc(=O)nc21	23%	10%	-14%	-14%	50µM*
COc1ccccc1NC(=O)COc1ccc(C(=O)NCC2CCCO2)cc1OC (stereo not given)	.	-4%	.	24%	-12%
CCOc1ccccc1OCC(=O)Nc1ccc(OC)c(S(=O)(=O)N2CCCCC2)c1	-31%	1%	5%	15%	-27%
COc1ccc(N2CCN(C(=O)CCNS(=O)(=O)c3cccs3)CC2)cc1	25µM*	15%	-33%	16%	-11%
O=[N+]([O-])c1ccc(N/N=C/c2cccs2)nc1	.	1%	.	41%	-5%
CSc1nncc(/C(C)=N/O)n1	1%[59 µM]	27%	10%	28%	-15%
COCc1c(C(=O)OCC(=O)N(C)C2CCS(=O)(=O)C2)oc2ccccc12 (stereo not given)	23%[2.33 µM]	-1%	10%	13%	-6%
COc1cc(N=c2oc3c(C)ncc(CO)c3cc2C(N)=O)cc(OC)c1OC	-32%[59 µM]	7%	?	8%	-18%
CCCCN1C(=O)/C(=C/C=C2/CC(C)(C)CN2C)SC1=S	?	-2%	8.9µM*	?	?
CC(C)(C)OC(=O)N/N=C/c1cccc([N+](=O)[O-])c1	50µM*	6%	.	26%	-1%
O=S(=O)(Nc1ccccc1Br)c1cccc2cccnc12	.	-12%	.	.	.
CCOC(=O)COc1nc(-c2ccc(C)cc2)cc(-c2ccco2)c1C#N	15%[59 µM]	0%	1%	35%	9%
COc1ccc2[nH]c3c(N4CC(C)OC(C)C4)ncnc3c2c1 (stereo not given)	12%[59 µM]	-15%	13%	51%	-1%
COc1ccc(Br)cc1C1NC(c2ccc3c(c2)OCO3)=CC(c2cc(Cl)ccc2O)N1 (stereo not given)	.	.	.	-9%	89µM*
Cc1ccc(NC(=S)Nc2cccc3cnccc23)cc1	35µM*	33%	?	-7%	-27%
c1ccc(OCCCCN2CCCCC2)cc1	7%[59 µM]	3%	3%	15%	-11%
CC(=O)Nc1ccc(S(=O)(=O)NC2=C(N3CCN(Cc4ccccc4)CC3)C(=O)c3ccccc3C2=O)cc1	?	19%	20µM*	32µM*	35µM*
CN1CCc2c(sc3c2C(=O)NC(c2cccc(OC(=O)c4cccs4)c2)N3)C1 (stereo not given)	40µM*	0%	-37%	16%	?
CCCC1=Nc2cc(C(=O)N3CCC(C)CC3)ccc2Sc2ccc(C)cc21	11%[59 µM]	-3%	12%	27%	-20%
Cc1ccc([N+](=O)[O-])c2cccnc12	.	6%	-13%	7%	-17%
C=COCCNC(=S)Nc1cccc(Cl)c1	6%	0%	-11%	26%	-7%
Cc1cc(-c2ccc(Br)cc2)n2nc(C)cc2n1	.	2%	.	.	.
COC(=O)C(C)Oc1ccc2c(c1)O/C(=C\c1ccco1)C2=O (stereo not given)	11µM*	-21%	?	-9%	50µM*
COc1ccc(N2CCN(c3nccs3)CC2)cc1	50µM*	27%	-38%	-10%	?
SMILES	G9a block	GLS inh	BAZ2B inh	HP1b binding inh	JMJD2A Tudor
CCc1ccc(NC(=O)N(CCCOC(C)C)C2CCN(C(C)=O)CC2)cc1	-12%	13%	-23%	15%	-11%
Cc1ccc(C(C#N)c2ccc3c(C(F)(F)F)cc(C(F)(F)F)nc3n2)cc1 (stereo not given)	11µM*	12%	8.9µM*	14µM*	5.6µM*
CCOC(=O)c1c(C)[nH]c(C)c1S(=O)(=O)NCCCN1CCOCC1	-4%	2%	-12%	19%	-19%
CC(C)C(=O)Nc1cc(S(=O)(=O)N2CCOCC2)ccc1N1CCCCC1	.	?	.	?	-26%
CCOC(=O)c1c(C)[nH]c(C)c1C(=O)COC(=O)CNC(=O)C1CCCCC1	-29%	-4%	-6%	16%	-13%
O=C(Nc1nnc(C2CC2)s1)c1ccc(Cl)nc1	-22%[59 µM]	-3%	1%	49%	2%
CCOc1ccc(-c2nonc2NC(=O)c2ccco2)cc1OCC	-10%	9%	-16%	36%	-17%
O=C(c1cnn2c1NC(c1ccco1)CC2C(F)(F)F)N1CCN(c2cccc(Cl)c2)CC1 (stereo not given)	10µM*	-1%	?	20%	-23%
O=C(O)C1Cc2[nH]cnc2C(c2cccc([N+](=O)[O-])c2)N1 (stereo not given)	10%	-10%	?	40%	-12%
NC(=O)CC(NC(=O)c1ccc(Br)cc1)c1ccc(N2CCCCCC2)c([N+](=O)[O-])c1 (stereo not given)	45µM*	2%	?	-24%	?
CC(C)Cc1nnc(NC(=O)CN2C(=O)NC3(CCCC3)C2=O)s1	?	-5%	9%	27%	-6%
CO[C@H]1/C=C/O[C@@]2(C)Oc3c(C)c(O)c4c(O)c(c(C=NN5CCN(C)CC5)c(O)c4c3C2=O)NC(=O)/C(C)=C\C=C\[C@H](C)[C@H](O)[C@@H](C)[C@@H](O)[C@@H](C)[C@H](OC(C)=O)[C@@H]1C	-23%[12.7 µM]	4%	?	?	-36%
COc1ccc(N2CCN(C(=O)Oc3ccc([N+](=O)[O-])cc3)CC2)cc1	.	35%	.	.	.
Cc1cc(/C=N/n2cnnc2)c(C)n1-c1ccc(OCc2ccc(Cl)cc2Cl)cc1	16%[12.7 µM]	1%	40µM*	?	56µM*
COc1ccc(NC(=O)COC(=O)CNC(=O)C2CCCCC2)cc1OC	.	-12%	.	32%	-12%
CCn1c(SCc2nc3sc(C(=O)O)c(C)c3c(=O)[nH]2)nnc1-c1ccc(Cl)cc1	?	24%	56µM*	42%	-3%
COc1ccc2cc3cc(C(=O)N4CCCCC4C)oc3nc2c1 (stereo not given)	14%	-4%	-10%	25%[57 µM]	-4%
